Source: PubChem BioAssay (NCI)
Where “and” joins values, the source holds several entries; their conditions need not be identical. Equal entries are not always repeated. About 83,000 compounds went through this panel and 20% of them were active in at least one assay; those are over-represented in the sample as a whole.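 Activity criterion: percent growth below 10, measured after cells in 96-well plates were exposed to a single compound concentration for 48 hours.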 The source holds several records for some structures; these can differ, active in one and inactive in another. Calls of active or inactive are those of the source.

Assays:
Assay in all cases: NCI-60 one-dose screen, 48 h (100 = growth as untreated, 0 = no growth, -100 = all killed)
Conditions in all cases: 10 µM unless noted
[1] = test system: T-47D breast
[2] = test system: BT-549 breast
[3] = test system: MDA-MB-435 melanoma
[4] = test system: SW-620 colon
[5] = test system: MCF7 breast
[6] = test system: HCT-116 colon
[7] = test system: HCC-2998 colon
[8] = test system: KM12 colon

Measured: growth

Cc1cccc(/C=C\C(=O)c2ccccc2)c1
inactive: [1] 93.8% and 93.5% | [2] 90.5% | [3] 98.4% and 88.5% | [4] 84.6% and 62.2% | [5] 43.4% and 82.6% | [6] 56.9% | [7] 97% and 103% | [8] 85.6% and 62.7%

COc1ccc2c(=O)cc(-c3ccccc3)[nH]c2c1
17.4% (inactive) and 2.14% (active): [7]
14.1% (inactive) and 8% (active): [8]
16.7% (inactive) and 8.27% (active): [6]
inactive: [1] 50.7% and 57.1% | [2] 48.6% and 45.1% | [4] 23.1% and 33.3% | [5] 18.2% and 14.8%
active: [3] -46.6% and -12%

Cc1cc(N=Nc2ccc(C)c(N=Nc3cc(C)c(N)cc3N)c2)c(N)cc1N
inactive: [1] 77.5% and 82.6% | [2] 94.2% | [3] 100% and 12% | [4] 94.8% and 48.4% | [5] 66.9% and 19.4% | [6] 84.3% and 58.3% | [7] 105% and 91% | [8] 90.6% and 39.6%

Nc1cc2c(cc1N)-c1ccccc1C2
inactive: [1] 80.8% and 79.5% | [2] 64.1% and 75.5% | [3] 91.6% and 94.1% | [4] 108% and 100% | [5] 81.2% and 95% | [6] 98.8% and 100% | [7] 102% and 90.1% | [8] 90% and 97.1%

O=C1OC2(c3ccccc31)c1ccc(O)c(O)c1Oc1c2ccc(O)c1O
inactive: [1] 106% and 99.5% | [2] 118% | [3] 112% and 130% | [4] 105% and 113% | [5] 109% and 105% | [6] 110% and 102% | [7] 104% and 109% | [8] 104% and 113%

CCN(CC)CCNc1ccc(C)c2sc3ccccc3c(=O)c12 (tested in a mixture with another compound)
inactive: [1] 41% and 31.5% | [2] 46.4% and 79.4% | [3] 23.9% and 28.2% | [4] 24% and 20.5% | [6] 19.4% and 19.9% | [7] 24.6% and 20.5% | [8] 32.9% and 23.9%
12.2% (inactive) and 5.61% (active): [5]

COc1ccccc1NC(=O)OCC#CCOC(=O)Nc1ccccc1OC
inactive: [1] 96.7% and 89.2% | [2] 91% | [3] 95.2% and 75.5% | [4] 102% and 90.2% | [5] 107% and 91.8% | [6] 99.9% and 87.4% | [7] 103% and 104% | [8] 108% and 91.2%

N=C1N=C(N)CS1
inactive: [1] 108% | [2] 120% | [3] 106% | [4] 102% | [5] 96.8% | [6] 107% | [7] 110% | [8] 107%

S=C(S)N1CCCC1
inactive: [1] 98.4% and 89% | [2] 91% and 114% | [3] 109% and 90.9% | [4] 96.2% and 84.8% | [5] 72.9% and 61.8% | [6] 89.7% and 86.2% | [7] 113% and 94.9% | [8] 90.4% and 93.9%
